# Compound activity as filed in PubChem.
# Sampled rows, rich in hits. Any-hit rate of the full collection: about 7.5%.
# FLuc modulator: inhibits or activates purified firefly luciferase, miR-21 counter-screen; P08659; purified FLuc, Km substrates, luminescence inhibition; Potency, µM (doses to about 57.5 µM), for the others: at the top dose activity change, negative = inhibition, hits mostly inhibitors; hit rate 6.9% among 360,000;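 also: plate controls were vehicle for no effect and reference inhibitor for full effect; nearly all actives have a fitted effect of over 55% in size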
# Target sequence (P08659 whole entry, looked up): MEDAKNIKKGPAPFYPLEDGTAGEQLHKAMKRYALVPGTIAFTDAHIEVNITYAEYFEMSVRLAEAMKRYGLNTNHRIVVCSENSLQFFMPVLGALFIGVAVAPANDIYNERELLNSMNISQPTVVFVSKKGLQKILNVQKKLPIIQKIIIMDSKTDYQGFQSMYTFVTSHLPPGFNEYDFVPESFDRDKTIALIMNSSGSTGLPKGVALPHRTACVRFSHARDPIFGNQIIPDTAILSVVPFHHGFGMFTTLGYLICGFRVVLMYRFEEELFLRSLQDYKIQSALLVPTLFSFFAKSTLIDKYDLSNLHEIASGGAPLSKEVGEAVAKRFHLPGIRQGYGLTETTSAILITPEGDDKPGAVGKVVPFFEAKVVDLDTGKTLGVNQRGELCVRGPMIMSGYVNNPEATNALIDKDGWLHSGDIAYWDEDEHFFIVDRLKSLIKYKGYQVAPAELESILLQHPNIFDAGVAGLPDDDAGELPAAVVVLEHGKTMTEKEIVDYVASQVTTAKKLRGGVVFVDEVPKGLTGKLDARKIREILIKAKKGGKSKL
#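 Purified P. pyralis luciferase (10nM final) with 10uM D-luciferin and 10uM ATP (Km levels) in 50mM Tris acetate pH 7.5, 10mM Mg acetate, 0.01% Tween-20, 0.05% BSA; qHTS 6-point titration, ~60 µM downward; luminescence read.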
# NPC1 promoter act: activates the NPC1 promoter; Huh7 NPC1 promoter luciferase reporter, 24 h; hit rate 2.4% among 320,000; Potency, µM (series often up to 9.22 µM), inactives show at the highest dose activation, actives largely listed as activators; also: % of control where 0% means no effect; nearly all actives have a fitted effect of over 60% in size
#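 Luciferase expression driven by the NPC1 promoter was measured in stably transfected Huh7 cells after a 24 h compound incubation, using a luciferase reagent and a luminescence read.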
# SMN2 splice enh: enhancers of SMN2 splice variant expression; HEK293 SMN2-luciferase splicing reporter, luminescence, 30-36 h; Potency, µM (series often up to 46.1 µM), inactives show top-dose activity change, positive = activation, hits mostly activators; hit rate 2.8% among 210,000; AID 1458; also: % of control where 0% means no effect; nearly all actives have a fitted effect of over 55% in size
#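 qHTS luciferase splicing reporter: luminescence rises when SMN2 exon 7 is included in transfected HEK293 cells. Compound exposure lasted 30-36 h at 37C, with 4.5 mM final sodium butyrate as control, followed by a ONE-Glo read.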
# ELG1 genotox: induces genotoxicity in HEK293T cells with luciferase-tagged ELG1; Potency, µM (series often up to 46 µM), inactives show top-dose activity change, positive = activation, most hits filed as activators; HEK293T ELG1-luciferase reporter, luminescence, 16 h; hit rate 1.3% among 330,000; also: % of control where 0% means no effect; nearly all actives have a fitted effect of over 60% in size
#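 Luminescence read-out: rising ELG1-luciferase signal, reflecting elevated ELG1 protein under genetic stress, flags genotoxic compounds. Cells were treated for 16 hr at 37 °C before ONE-Glo detection.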
# KinaseGlo FLuc: counter-screen: inhibitors of Kinase-Glo firefly luciferase; Q27757; Potency, µM (doses to about 38.3 µM), for inactives: top-dose activity change, negative = inhibition, actives largely listed as inhibitors; Kinase-Glo luciferase, ATP luminescence, 8 min; hit rate 0.28% among 200,000; also: % is scaled to controls: 0 for no effect and ±100 for the full control effect; nearly all actives have a fitted effect of over 60% in size
#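 Luminescence was the read-out, taken after 8-minute incubation at ambient temperature. Luciferase turned over luciferin with 10 uM ATP in imidazole pH 7.2 buffer containing KCl, MgCl2, Tween 20 and BSA.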
# Rab9 prom act: activates the Rab9 promoter. AID 485297. Huh7 Rab9 promoter-luciferase reporter, luminescence, 24 h. Potency, µM (doses to about 9.22 µM), for the others: at the highest dose activation, negative = inhibition, actives largely listed as activators. hit rate 2.8% among 320,000; also: % of control where 0% means no effect; nearly all actives have a fitted effect of over 60% in size
#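 Luminescence read-out: Huh7 cells stably expressing Rab9-luciferase, treated 24 h with compound at 37 °C, then lysed with luciferase reagent for 10 min at ambient before reading.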
# Numbers without * were called inactive; ? = inconclusive; nt = not tested or not shown; [ ] = remark or other dose. Calls follow the shape of the dose curve; as a rule, active = well fitted curve in the direction sought with a large enough effect; inconclusive = small, poorly fitted or top-dose-only effect, or another doubt; inactive = no such curve, though single readings can be large; an effect the other way counts as inactive or inconclusive. Potency is read from the fitted curve at half-maximal effect.
SMILES,FLuc modulator,NPC1 promoter act,SMN2 splice enh,ELG1 genotox,KinaseGlo FLuc,Rab9 prom act
O=C(NC(=S)Nc1ccc2c(c1)OCCO2)c1cccc2ccccc12,15µM*,12%,?,16%,-1%,22%
NS(=O)(=O)c1ccc(Nc2nc(-c3ccc(O)cc3O)cs2)cc1,?,-1%,14%,?,-1%,-9%
CCOC(=O)C1=C(O)/C(=C/c2ccc(CNC(=O)C(=O)Nc3ccc(C)cc3)o2)N=C1C,7.6µM*,8%,-12%,?,13%,11%
Cn1c(=O)n(-c2ccc(Br)cc2F)c(=O)c2sc3ccccc3c21,1%,nt,-13%,nt,nt,nt
CN(C)CCNC(=O)CN1C(=O)COc2ccc(S(=O)(=O)N3CCCC3)cc21,1%,nt,26%,nt,nt,nt
Cc1cccc(-n2cnc(C(=O)NC3CCCCCC3)c2)n1,15µM*,2.5µM*,?,?,-7%,3.5µM*
CC(C)(C)c1ccc(-c2cnco2)cc1,17µM*,2%,nt,3%,nt,1%
CN1C(=O)/C(=C/c2ccc(C(F)(F)F)cc2)Sc2ccc(C(=O)N3CCN(c4ccccn4)CC3)cc21,8.5µM*,-6%,nt,-12%,nt,-6%
C=CCOC(=O)N[C@H](/C(C(=O)OC)=C(\C)NCc1ccccc1)c1ccc(C)cc1,nt,nt,9%,nt,2%,nt
Cc1ccc(-c2nnc(Nc3ccccc3)o2)cc1,0.15µM*,?,0.4µM*,0.15µM*,13µM*,0.13µM*
Cc1ccc(SCC(=O)Nc2ccc3oc(-c4cccc(Cl)c4)nc3c2)cc1,-6%,nt,nt,nt,nt,nt
O=C(CSc1nnc(-c2ccccn2)o1)Nc1ccc(F)cc1,6%,2µM*,nt,?,nt,?
O=c1[nH]cnc2c1sc1nc(-c3ccccc3)c3c(c12)CCCC3,-4%,0%,-13%,-1%,-1%,-6%
COc1cccc(NC(=O)c2oc3ccccc3c2NC(=O)c2ccc(OC(C)C)cc2)c1,2.7µM*,nt,10%,nt,nt,nt
COc1ccc(CNC(=O)CSc2nc(-c3ccccc3)cc(-c3cccs3)c2C#N)cc1,2%,-2%,21%,?,-2%,1%
CCN(CC)c1ccc(NC(=O)C(NS(=O)(=O)c2cccs2)C(C)C)c(C)c1 (configuration not stated),-7%,nt,-2%,nt,nt,nt
CCCn1nc(C(=O)Nc2cccc(S(=O)(=O)N(C)c3ccccc3)c2)c2ccccc2c1=O,nt,nt,nt,-7%,nt,nt
Cc1ccc2oc(Nc3nc(C)cc(C)n3)nc2c1,?,?,4%,9%,5%,3.2µM*
COCCCNC(=O)Cn1cnc2sc(C)c(S(=O)(=O)N3CCC(C)CC3)c2c1=O,-1%,nt,-6%,nt,nt,nt
CC(OC(=O)CNC(=O)c1ccccc1F)C(=O)Nc1nc(-c2ccccc2)cs1 (configuration not stated),?,?,13µM*,?,0%,?
COc1ccc(-c2nnn(Cc3ccccc3F)n2)cc1,11µM*,3.5µM*,16µM*,?,0%,3.2µM*
CCOc1ccc2nc(NC(=O)C(CC)Sc3nc(C)cc(=O)[nH]3)sc2c1 (configuration not stated),24µM*,28%,36%,?,0%,?
O=C(Nc1ccccc1)c1ccc(Br)o1,?,16%,20%,17%,-16%[39.9 µM],15%
Cc1nnc(NC(=O)c2ccc3ccccc3c2)s1,11µM*,1.8µM*,nt,4.6µM*,nt,1.4µM*
Cc1ccc(F)c(NC(=O)/C(C#N)=C(\O)c2ccc(C(C)(C)C)cc2)c1,12µM*,8%,?,6%,1%,5%
SMILES,FLuc modulator,NPC1 promoter act,SMN2 splice enh,ELG1 genotox,KinaseGlo FLuc,Rab9 prom act
CCc1cccc(OCC2Cn3c(nc4c3c(=O)[nH]c(=O)n4C)O2)c1 (configuration not stated),-4%,-5%,nt,-4%,nt,0%
COC(=O)COC(=O)c1ccccc1NC(=O)c1ccccc1,?,0%,-8%,0%,0%,-6%
O=c1cc(-c2ccccc2)oc2cc(O)c(O)c(O)c12,nt,nt,?,?,1%,nt
COc1ccc(NC(=O)Nc2ccc3c(c2)CCC3)cc1,-13%,?,nt,21µM*,nt,?
O=C(OCc1nc2ccccc2s1)c1ccc(Br)s1,19µM*,12%,-14%,4%,-8%,14%
Cc1ccc(Cn2cc3c(n2)-c2c(oc(C(=O)Nc4ccc(F)cc4F)c2C)CC3)cc1,5%,nt,nt,nt,nt,nt
O=c1c(-c2ccc3c(c2)OCCO3)coc2cc(OC3OC(CO)C(O)C(O)C3O)ccc12 (configuration not stated),11µM*,0.56µM*,nt,?,nt,0.5µM*
O=C(NCc1ccc(Cl)cc1)c1csc(-c2cccnc2)n1,0%,5%,nt,-8%,nt,-6%
CC(C)(C)c1ccc(COC(=O)CN2C(=O)NC3(CCCC3)C2=O)cc1,2%,9%,nt,-3%,nt,-2%
O=C(Nc1ccc(Cl)cn1)c1cccc(S(=O)(=O)N2CCCCC2)c1,0%,-1%,nt,-7%,nt,0%
CC(=O)c1cccc(OCc2cc(C(=O)N(C)Cc3cnccn3)no2)c1,?,?,nt,?,nt,2.5µM*
Cc1cccc(NC(=O)c2c(NC(=O)c3ccco3)sc3c2CCC(C)C3)c1 (configuration not stated),4%,nt,-17%,nt,nt,nt
C=CCn1c2ccccc2c(=O)c2cc(C#Cc3ccsc3)ccc21,0.67µM*,16%,nt,10%,nt,21%
Cc1ccc(C)c(C(=O)COc2ncnc3ccccc23)c1,?,8%,14%,2%,-1%,18%
Cc1ccc(NC(=O)c2cc(C)on2)cc1,6.7µM*,1.4µM*,nt,?,nt,1.4µM*
CCn1ncc(/C=C2/SC(=S)NC2=O)c1C,15µM*,1%,13%,-1%,-1%,2%
CCCN1Cc2cccc(C(=O)Nc3ccc(C(C)=O)cc3)c2C1=O,-8%,nt,4%,nt,nt,nt
CCc1cccc(C)c1NC(=O)Nc1ccc2c(c1)OCO2,3%,-3%,21%,0%,-2%,1%
Cc1ccc(O)c(C(=O)/C=C/c2ccc3c(c2)OCCCO3)c1,5.4µM*,?,?,?,?,?
COc1ccccc1-c1c(C)nn2c(N)c(-c3ccc(Cl)cc3)cnc12,?,1%,nt,0%,nt,10%
O=C(Nc1cccc(C(F)(F)F)c1)c1cc(S(=O)(=O)N2CCCC2)c[nH]1,17µM*,nt,nt,nt,nt,nt
CCC(NC(=O)c1cc(COc2ccc(OC)cc2Cl)on1)c1ccncc1 (configuration not stated),12µM*,25%,nt,16%,nt,?
C[C@H]1CN([C@@H](C)CO)C(=O)c2cccc(NC(=O)Nc3ccc(C(F)(F)F)cc3)c2O[C@@H]1CN(C)S(=O)(=O)c1ccc(Cl)cc1,nt,nt,nt,-8%,nt,nt
O=C(CCS(=O)(=O)c1ccccc1)NC1CCCCC1,17µM*,25%,nt,15µM*,nt,?
